Compound activity (PubChem)
Beta cell apopt = blocks beta cell apoptosis; protection from apoptosis, % (concentration not given with the values); INS-1E cytokine-induced death, ATP luminescence, 48 h; percent of positive-control rescue, neutral wells zero; actives 0.8% (n = 300,000);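 active means Every replicate reaches about 75%, or at least half do and their mean reaches it too, limit read from the data; inconclusive means At least half of replicates reach the limit but their mean does not; inactive means Under half of replicates reach the limit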;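 further: 0% = cytokine-treated negative control wells and 100% = positive control rescue; higher means more ATP so stronger rescue from cytokine killing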
Mdm2 MdmX PPI = inhibitors of human Mdm2/MdmX interaction; O15151+Q00987; actives 3% (n = 330,000); AID 485346; SaOS-2 split-luciferase Mdm2/MdmX complementation, luminescence; inhibition, % at 8 µM;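 active means inhibition of at least 50% at 8 µM in the primary screen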
NTR1 ag = agonists of human neurotensin receptor NTR1; NTR1-U2OS beta-arrestin-GFP spot imaging, agonist mode; activation, % at 20 µM; actives 0.17% (n = 330,000);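 active means activation at or above 40% of the spot to cytoplasm intensity ratio, with at least 20 cells analyzed; inconclusive means wells under 20 cells, flagged as cytotoxic or low count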;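 further: 0% = DMSO without peptide and 100% = 100 nM NTR1 peptide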
Target sequence (P30989 whole entry, looked up): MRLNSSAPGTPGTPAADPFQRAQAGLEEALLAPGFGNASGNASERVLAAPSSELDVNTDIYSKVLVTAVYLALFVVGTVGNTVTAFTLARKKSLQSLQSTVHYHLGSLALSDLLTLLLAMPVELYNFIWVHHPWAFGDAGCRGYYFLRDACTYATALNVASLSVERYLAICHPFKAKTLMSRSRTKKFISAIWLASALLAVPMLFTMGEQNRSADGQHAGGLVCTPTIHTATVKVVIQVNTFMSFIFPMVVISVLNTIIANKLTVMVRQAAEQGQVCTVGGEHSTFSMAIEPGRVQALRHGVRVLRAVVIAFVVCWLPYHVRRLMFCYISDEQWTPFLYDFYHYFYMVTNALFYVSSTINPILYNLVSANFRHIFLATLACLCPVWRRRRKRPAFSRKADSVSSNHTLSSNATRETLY
697 NFkB inh = lowers PMA/ionomycin-induced NF-kB signal in 697 B cells | actives 0.33% (n = 330,000) | AID 435022 | inhibition, % at 4 µM | 697 B-cell NF-kB luciferase reporter, 16 h; in the data active means inhibition above about 35%
Jurkat NFkB inh = inhibitors of the PMA/ionomycin-induced NF-kB reporter in Jurkat cells | actives 0.53% (n = 330,000) | inhibition, % at 4 µM | AID 435003 | PMA/ionomycin-induced NF-kB luciferase reporter, luminescence; in the data active means inhibition above about 50%
A1 inh = inhibitors of the anti-apoptotic protein A1, read as caspase activation | MEF A1-2A-BIM cells, Caspase-Glo 3/7 luminescence, 3 h; percent of clofoctol response, vehicle zero | caspase activation, % (test concentration not listed) | actives 0.066% (n = 330,000);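 active means over half of replicate activation scores above 10%, or exactly half above 10 with the replicate mean above 10; inconclusive means replicate mean below 10 yet half the replicates above 10; inactive means over half of replicates below 10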
The depositor's hits bear a star; ? = inconclusive; . = no result given. Hits are enriched below; roughly 3.8% of the tested compounds scored in any of these assays.

SMILES	Beta cell apopt	Mdm2 MdmX PPI	NTR1 ag	697 NFkB inh	Jurkat NFkB inh	A1 inh
Cc1ccc2nc(NC(=O)Cc3cccs3)sc2c1	3	-120	-1	-107	-95	-4
Cc1ccc(-c2nc(CN3CCN(C(=O)C4CCCO4)CC3)cs2)cc1 (stereo not given)	-2	11	-1	-14	-5	0
O=C(Nc1cccc(Cl)c1N1CCCCC1)c1ccc2c(c1)OCCO2	6	19	16	19	8	0
COc1cccc(/C=N/NC(=O)CNC(=O)/C=C\c2ccccc2)c1O	10	35	62*	-14	6	0
Cc1ccc(C(=O)N2N=C(c3ccccc3O)CC2c2ccccc2)cc1 (stereo not given)	7	27	4	4	-2	1
CCc1cccc(C)c1NC(=O)c1cc(=O)[nH]c2ccc(S(=O)(=O)N3CCOCC3)cc12	1	14	1	13	-2	0
COc1ccc(-c2[nH]c(-c3ccc(C(=O)O)cc3)nc2-c2ccccc2)cc1	-12	36	1	7	6	0
O=C(NC1CCCCC1)C(c1ccc(F)cc1)N(CCc1ccccc1)C(=O)CN1C(=O)c2ccccc2S1(=O)=O (stereo not given)	-5	.	.	.	.	18*
C/C(=N\NC(=S)Nc1ccccc1C)c1cc2ccccc2o1	78*	19	7	-1	13	-1
CCCCCCCC/C=C\CCCCCCCC(=O)NCCc1ccc(O)c(O)c1	?	48	7	-80	22	12*
O=C(Cc1ccccc1)N/N=C/c1ccc([N+](=O)[O-])s1	88*	15	3	7	35	-1
O=S(=O)(c1ccc(Cl)cc1)N1CCN(c2ncnc3sccc23)CC1	83*	12	-2	-30	12	-2
CCc1nnc(NC(=O)CSc2nc(-c3ccccc3)cc(-c3ccc(F)cc3)c2C#N)s1	4	15	1	8	13	7.1*
Cc1cc(C(=O)N/N=C/c2cc(N=Nc3ccccc3)ccc2O)n[nH]1	83*	.	.	.	.	-1
COc1ccc(CC(=O)Nc2cccc(S(=O)(=O)N3CCCCCC3)c2)cc1OC	87*	.	.	.	.	1
COC(=O)C1=C(C)NC(C)=C(C(=O)OC)C1C(=O)OCC(=O)N1CCCCC1C (stereo not given)	.	5	0	-27	0	.
Oc1c(Br)cc(Br)cc1/C=N/Nc1ccc(Cl)nn1	98*	.	.	.	.	0
CC(=O)Nc1ccc(S(=O)(=O)NCc2nc(-c3cccc(C)c3)no2)cc1	0	9	1	-8	-7	1
COC1=C(Nc2ccccc2)C(=O)c2ccccc2C1=O	95*	14	3	0	6	0
O=C(CC1CCCC1)NCCS(=O)(=O)N1CCN(c2ccc(F)cc2)CC1	.	7	0	13	-3	0
Cc1cccc(NC(=O)/C(C#N)=C/c2cn(CC(=O)NCc3ccco3)c3ccccc23)c1	12	.	.	.	.	53*
Cc1nc(SCc2cccnc2)[nH]c(=O)c1C	-2	7	-1	21	-4	0
O=C(/C=C/c1cccnc1)c1ccc([N+](=O)[O-])cc1	-5	36	11	17	2	0
O=C1C=C(Nc2ccccc2O)c2ccccc2C1=O	113*	34	-1	-6	27	-1
Cc1ccc(C(=O)N2CCN(c3cccc(C)c3C)CC2)cc1S(=O)(=O)N1CCOCC1	-3	-4	2	-2	17	-1
SMILES	Beta cell apopt	Mdm2 MdmX PPI	NTR1 ag	697 NFkB inh	Jurkat NFkB inh	A1 inh
COc1ccc(-c2ccc([C@H]3[C@@H]4C=CCC[C@@]4(C)C(=O)N3Cc3ccccc3)c(F)c2)cc1	85*	45	-1	15	7	0
O=C(O)c1cc(N/N=C/c2ccc(-c3ccccc3)cc2)ccc1Cl	-2	.	.	.	.	-8
Oc1ccc(Nc2nc(-c3ccc4ccccc4c3)cs2)cc1	84*	-88	10	9	-43	0
Cc1sc2ncnc(NCC(C)(C)N3CCOCC3)c2c1C	85*	32	3	-37	35	0
Cc1nc(N2CCN(C(=O)c3ccco3)CC2)c2c3c(sc2n1)CC(C)CC3 (stereo not given)	80*	23	5	-14	-11	-3
COc1cc(S(=O)(=O)Nc2ccccc2C(=O)N2CCCCC2)ccc1NC(C)=O	-3	28	1	24	-3	0
Cn1cc(CNCc2ccc(OC(F)(F)F)cc2)c(-c2ccc3c(c2)OCCO3)n1	142*	29	4	-60	39	-1
